The structures appear in SMILES notation. Records with an inconclusive call do not appear. Activity calls are given as the source filed them. Rule for the calls, unless noted: active = hit-call score of the fitted dose curve at least 0.9, where 1 is the maximum; inactive = score below 0.9.

Among the data in PubChem BioAssay (EPA / NIEHS) are outcome and AC50 values, retold here.

The nature of assay [1]: CCTE_Shafer_MEA_dev_network_spike_number: CCTE's Neural Network Formation Assay for Number of Network Spikes, Shafer Lab (AID 2284048).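 For AC50: fit as a loss of signal meaning fewer network spikes than DMSO.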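 Note: synchronized bursts across electrodes counted on days 5 7 9 12 and integrated as AUC.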 The essentials: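 Primary rat cortical neurons were seeded at 1.5 x 10^5 cells/well on PEI-coated 16-electrode MEA wells with laminin, exposed from plating day 0, compound renewed at DIV 5 and 9. Network spikes were recorded on days 5, 7, 9, 12 and summarized as trapezoidal AUC versus DMSO.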

Assay [2] is described as follows: CCTE_Shafer_MEA_dev_network_spike_peak: CCTE's Neural Network Formation Assay for Mean Number of Electrodes in Network Spike, Shafer Lab (AID 2284049).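 For AC50: fitted for loss of signal meaning fewer electrodes in network spikes than DMSO.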 Put shortly: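 Continuous 12-day exposure of rat cortical cultures, starting at plating, on MEA plates. Endpoint: electrodes participating in network-spike peaks, AUC across DIV 5–12, DMSO as negative control.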

Assay [3] can be described thus: CCTE_Shafer_MEA_dev_spike_duration_mean: CCTE's Neural Network Formation Assay for Mean Spike Duration, Shafer Lab (AID 2284051).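 For AC50: potency for a decrease in mean network spike duration versus DMSO.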 Put shortly: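 Readout is the average length of network spikes, clustered firing across electrodes, summed over DIV 5, 7, 9 and 12 as area under the curve. Neurons from rat cortex developed networks on MEA plates under continuous 12-day exposure.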

The nature of assay [4]: CCTE_Shafer_MEA_dev_network_spike_duration_std: CCTE's Neural Network Formation Assay for Standard Deviation of Network Spike Duration, Shafer Lab (AID 2284052).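 Note: hits are decreases in network spike duration SD versus DMSO vehicle.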 The essentials:
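Read-out is the trapezoidal area-under-the-curve across recordings made on days 5, 7, 9 and 12, fitted in the negative direction against DMSO baseline. Neurons were primary rat cortical cells treated from day 0, with treatment renewed at each feed.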

A short description of assay [5]: CCTE_Shafer_MEA_dev_per_network_spike_spike_number_mean: CCTE's Neural Network Formation Assay for Mean Number of Spikes in a Network Spike, Shafer Lab (AID 2284053).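 For AC50: fitted as decrease in spikes per network spike relative to DMSO.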 Put shortly:
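Continuous twelve-day exposure of developing rat cortical networks grown over 16 microelectrodes per well; spontaneous firing is captured at four time points, and the per-network-spike spike number is integrated over development by trapezoidal AUC.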

Assay [6] can be described thus: CCTE_Shafer_MEA_dev_per_network_spike_spike_percent: CCTE's Neural Network Formation Assay for Percent of Spikes in a Network Spike, Shafer Lab (AID 2284054). Put shortly:
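Primary rat cortical neurons on 16-electrode MEA wells (PEI-coated, laminin at plating), exposed from day 0 with renewal at DIV 5 and 9; spikes within 0.05 s of network-spike peaks over total spikes, AUC across days 5, 7, 9, 12.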

Assay [7] is described as follows: CCTE_Shafer_MEA_dev_LDH: CCTE's Lactate Dehydrogenase Assay for Cytotoxicity in the Neural Network Formation Assay, Shafer Lab (AID 2284068; active = hit-call score of the fitted dose curve at least 0.9, where 1 is the maximum;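 note: exposure for twelve days from plating with re-dosing on DIV 5 and 9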). Put shortly:
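Cytotoxicity companion to network-formation recordings: rat cortical neurons received compound over 12 days of development, re-dosed at DIV 5 and 9 feeds. Viability was inferred from LDH enzyme activity relative to DMSO.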

The nature of assay [8]: CCTE_Shafer_MEA_dev_AB: CCTE's Alamar Blue Assay for Cytotoxicity in the Neural Network Formation Assay, Shafer Lab (AID 2284083; active = hit-call score of the fitted dose curve at least 0.9, where 1 is the maximum;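 note: resazurin reduction fluorescence as viability of cultured neurons; twelve days of exposure from plating with re-dosing on DIV 5 and 9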). The essentials:
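Fluorescent resazurin reduction serves as the viability read-out, with DMSO as negative control and baseline. Cells were primary rat cortical neurons grown on MEA plates and dosed from day 0 to day 12, treatment renewed on DIV 5 and 9.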

A short description of assay [9]: CCTE_Shafer_MEA_dev_mutual_information_norm: CCTE's Neural Network Formation Assay for Mutual Information Normalization, Shafer Lab (AID 2284091).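 For AC50: mutual information between electrodes summarised as area under curve across four recording days; potency is for a decrease in mutual information relative to DMSO.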 Put shortly: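 Rat cortical cultures, 48-well MEA, continuous exposure DIV 0–12 with full media/compound change DIV 5 and 9. Readout: inter-electrode mutual information, AxIS adaptive spike detection; AUC across DIV 5/7/9/12 recordings; DMSO baseline, negative fitting direction.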

A short description of assay [10]: CCTE_Shafer_MEA_dev_correlation_coefficient_mean: CCTE's Neural Network Formation Assay for Mean Correlation Coefficient, Shafer Lab (AID 2284093).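 For AC50: well mean pairwise spike train correlation integrated as AUC over recording days 5 to 12; potency fitted for loss of correlation relative to DMSO vehicle wells.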 Put shortly:
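Read-out: well-mean correlation coefficient of spike trains between electrode pairs, collapsed over four recording days as trapezoidal area-under-the-curve. Developing rat cortical neuron networks grown on MEAs received test chemical continuously from plating.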

A further assay deals with DIO2 (gene 1734). In words: CCTE_GLTED_hDIO2: CCTE's human Deiodinase 2 (DIO2) Inhibition Assay, Great Lakes Toxicology and Ecology Division (GLTED) Lab (AID 2284050; active = hit-call score of the fitted dose curve at least 0.9, where 1 is the maximum). The essentials: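 Cell-free human DIO2 enzyme was incubated with test chemical for 3 h; iodide liberated from substrate was then quantified by the Sandell-Kolthoff reaction (absorbance), run in triplicate. Loss of signal versus DMSO baseline indicated inhibition.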

In the next assay the test system is DIO3 (gene 1735). The experiment in a line: CCTE_GLTED_hDIO3: CCTE's human Deiodinase 3 (DIO3) Inhibition Assay, Great Lakes Toxicology and Ecology Division (GLTED) Lab (AID 2284055; active = hit-call score of the fitted dose curve at least 0.9, where 1 is the maximum;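 for AC50: potency is for inhibition seen as loss of released iodide signal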). The essentials: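 Cell-free assay with human DIO3 enzyme produced by adenovirus expression; enzyme incubated with test chemical for 3 hours. Liberated iodide then measured by Sandell-Kolthoff absorbance; loss of signal versus DMSO baseline indicates inhibition, run in triplicate.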

Assay [11] can be described thus: CCTE_Shafer_MEA_acute_LDH: CCTE's Lactate Dehydrogenase Assay for Cytotoxicity in the Neural Acute Assay, Shafer Lab (AID 2284086; active = hit-call score of the fitted dose curve at least 0.9, where 1 is the maximum;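 note: active means LDH release rises above DMSO vehicle level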). Put shortly:
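Primary rat cortical neurons on 48-well MEA plates, treated on day 13 or 15 post-plating. After the 40-min recording with compound, medium LDH release was read by absorbance at 490 nm. Gain of signal was fitted against DMSO negative control.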

Consider `OCC(F)(F)C(F)(F)C(F)(F)C(F)F`, for which the result in assay [1], in [2], in assay [3], in assay [4], in [5] and in assay [6] was inactive. Besides, the outcome in assay [7], in assay [8], in assay [9] and in assay [10] was inactive.
As for `C=CC(=O)OCC(F)(F)C(F)(F)C(F)(F)C(F)(F)COC(=O)C=C`, the AC50 in assay [1] was 2.28 µM (active); in assay [2], 4.19 µM (active); with DIO2 (gene 1734) it was 12.8 µM (active); in assay [3] it was 7.64 µM (active); in assay [5], 4.18 µM (active); in assay [6], 4.37 µM (active). Further, the AC50 in the assay on DIO3 (gene 1735) is 32.8 µM (active); in assay [7], 4.28 µM (active); in assay [8], 4.78 µM (active); in assay [9] it was 2.2 µM (active); in [10] it was 4.1 µM (active). The result in [4] was inactive.
As for `O=S(=O)(OCC(F)F)C(F)(F)F`, the outcome in assay [1], in assay [2], in assay [3], in assay [4], in assay [5] and in [6] was inactive. The molecule was called inactive in assay [7], in assay [9] and in [10].
Regarding `c1ccc(B(c2ccccc2)c2ccccc2)cc1`, the AC50 is 57.7 µM (active) with DIO2 (gene 1734) and 100 µM (active) in the assay on DIO3 (gene 1735).
`OCC(F)(F)C(F)(F)C(F)(F)C(F)(F)C(F)(F)C(F)F`: the molecule was called inactive in assay [1], in assay [2], in assay [3], in [4], in assay [5] and in assay [6]. Moreover, the outcome in assay [7], in assay [8], in assay [9] and in assay [10] was inactive.
Consider `O=C(O)C(F)(F)C(F)(F)C(F)F`, for which the molecule was called inactive in assay [1], in [2], in assay [3], in assay [4], in assay [5] and in assay [6]. Also, the outcome in [7], in [9] and in assay [10] was inactive.
`OCC(F)(F)C(F)(F)C(F)(F)F`: the call in assay [1], in [2], in [3], in assay [4], in assay [5] and in [6] was inactive. Further, the result in assay [8], in assay [9] and in assay [10] was inactive.
As for `C=C(C)C(=O)OCC(F)(F)C(F)(F)C(F)(F)F`, the molecule was called inactive in the assay on DIO3 (gene 1735).
On to `O=C(O)C(F)(F)C(F)(F)C(F)(F)C(F)(F)C(F)(F)C(F)(F)C(F)(F)C(F)(F)C(F)(F)C(F)(F)C(F)(F)C(F)(F)F`, for which the AC50 in the assay with DIO2 (gene 1734) is 74.9 µM (active); in the assay with DIO3 (gene 1735), 32.8 µM (active).
Regarding `OCCCC(F)(F)C(F)(F)C(F)(F)F`, the outcome in assay [1], in [2], in [3], in assay [4], in assay [5] and in assay [6] was inactive. The molecule was classed as inactive in assay [7], in [9] and in [10].
As for `CCCCCCOC(=O)c1ccccc1O`, the result in assay [11] was inactive.
As for `Cc1ccc(S(=O)(=O)OCC(F)(F)C(F)(F)C(F)(F)C(F)(F)C(F)(F)C(F)F)cc1`, the call in assay [1], in assay [2], in assay [3], in [4], in [5] and in assay [6] was inactive. Further, the result in assay [7], in [9] and in [10] was inactive.
On to `CC(C)(C)C(=O)CC(=O)C(F)(F)C(F)(F)C(F)(F)F`, for which the call in assay [1], in assay [4] and in [9] was inactive. Besides, the AC50 in assay [2] was 23.7 µM (active); in assay [3] it was 26 µM (active); in [5], 25.3 µM (active); in assay [6], 22.5 µM (active); in assay [7], 21.9 µM (active); in assay [8], 23.9 µM (active). Further, in [10], the AC50 is 24.1 µM (active).
For `CC(Cc1ccc(O)c(O)c1)C(C)Cc1ccc(O)c(O)c1` (stereo unspecified), the AC50 with DIO2 (gene 1734) is 19.3 µM (active); with DIO3 (gene 1735) it was 0.0863 µM (active).
As to `NC(=O)C(F)(F)C(F)(F)C(F)(F)C(F)(F)F`, the molecule was classed as inactive in [1], in assay [2], in assay [3], in assay [4], in assay [5] and in assay [6]. Further, the result in assay [9] and in [10] was inactive.
On to `O=C(O)C(F)(F)C(F)(F)C(F)(F)C(F)(F)C(F)(F)C(F)(F)C(F)(F)C(F)(F)C(F)(F)C(F)(F)C(F)(F)C(F)(F)C(F)(F)F`, for which the AC50 with DIO3 (gene 1735) is 33.1 µM (active).
Regarding `O=C(O)C(F)(F)C(F)(F)C(F)(F)F`, the molecule was classed as inactive in [1], in assay [2], in assay [3], in assay [4], in assay [5] and in assay [6]. Besides, the outcome in assay [7], in [9] and in [10] was inactive.
For `FC(F)(F)C(F)(F)C(F)(F)C(F)(F)C(F)(F)C(F)(F)CC1CO1` (stereo unspecified), the molecule was classed as inactive in [1], in [2], in assay [3], in [4], in assay [5] and in assay [6]. In addition, the molecule was called inactive in assay [9] and in assay [10].
